Assay in all cases: DAPPL (digital affinity profiling via proximity ligation, sequencing); 10 mM Tris-HCl pH 7.5, 50 mM NaCl, 1 mM DTT, 4% glycerol, room temperature, 30 min; GST-TFs on glutathione beads, 16-mer random dsDNA library, 0.1% formaldehyde crosslink after washing; high values mean tight binding
In one assay the target is T1, FEV (Homo sapiens, UniProt Q99581 1-238).
T1 sequence: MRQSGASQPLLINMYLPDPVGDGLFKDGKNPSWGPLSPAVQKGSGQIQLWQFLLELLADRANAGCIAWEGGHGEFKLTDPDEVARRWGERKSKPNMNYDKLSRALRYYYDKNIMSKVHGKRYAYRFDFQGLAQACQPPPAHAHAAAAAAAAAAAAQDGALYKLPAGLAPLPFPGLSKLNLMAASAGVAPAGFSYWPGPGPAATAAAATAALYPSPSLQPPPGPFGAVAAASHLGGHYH
The conditions noted are these: protein: recombinant; tags: N-terminal GST; dsDNA, one strand shown. Put shortly:
(§1)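 Human transcription factors fused to GST were expressed in yeast, captured on glutathione beads, given DNA barcodes and pooled with a GST-only negative control. Pools were incubated with 200 nmole of a 16-mer random double-stranded DNA library in Tris/NaCl/DTT/glycerol buffer at room temperature for 30 min. They were then washed, crosslinked with 0.1% formaldehyde, proximity-ligated (BsaI/T4 ligase, 1 h, 37 °C), PCR-amplified and sequenced on an Illumina NextSeq500. Binding signal is each 6-mer's read frequency for a factor divided by its frequency for the GST control.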

For a further assay, the target named is ETV5 (Homo sapiens, UniProt P41161 1-510). The note with it: protein: recombinant; tags: N-terminal GST; dsDNA, one strand shown. Put shortly:
as §1

The target of another assay is HSF1 (Homo sapiens, UniProt Q00613 1-529). The note with it: protein: recombinant; tags: N-terminal GST; chain copies: 3; dsDNA, one strand shown. The procedure, abridged: as §1
A further assay concerns the target T2, SPIC (Homo sapiens, UniProt Q8N5J4 1-248).
T2 sequence: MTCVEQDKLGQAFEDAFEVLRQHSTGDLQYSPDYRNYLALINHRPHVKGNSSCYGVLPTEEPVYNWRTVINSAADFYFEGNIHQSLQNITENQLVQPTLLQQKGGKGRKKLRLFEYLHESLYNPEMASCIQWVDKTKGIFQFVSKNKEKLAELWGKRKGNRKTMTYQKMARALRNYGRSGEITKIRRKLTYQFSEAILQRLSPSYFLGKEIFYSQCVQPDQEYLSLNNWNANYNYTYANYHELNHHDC
The note with it: protein: recombinant; tags: N-terminal GST; dsDNA, one strand shown. The procedure, abridged:
as §1

The next assay concerns the target ELF4 (Homo sapiens, UniProt Q99607 1-663). The note with it: protein: recombinant; tags: N-terminal GST; dsDNA, one strand shown. Put shortly:
as §1

The next assay addresses T3, ELK4 (Homo sapiens, UniProt P28324-2 1-405).
T3 sequence: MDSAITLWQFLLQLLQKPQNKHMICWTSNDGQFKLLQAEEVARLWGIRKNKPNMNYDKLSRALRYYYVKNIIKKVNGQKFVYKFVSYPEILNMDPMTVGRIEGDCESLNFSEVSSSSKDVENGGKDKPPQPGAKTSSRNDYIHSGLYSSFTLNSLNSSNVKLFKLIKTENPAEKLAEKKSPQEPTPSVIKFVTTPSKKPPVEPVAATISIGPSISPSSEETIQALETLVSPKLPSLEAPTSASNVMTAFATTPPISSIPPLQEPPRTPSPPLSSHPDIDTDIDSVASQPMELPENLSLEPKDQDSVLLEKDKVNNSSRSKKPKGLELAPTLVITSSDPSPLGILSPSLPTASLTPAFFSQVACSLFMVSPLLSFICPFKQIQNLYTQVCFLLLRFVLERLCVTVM
The conditions noted are these: protein: recombinant; tags: N-terminal GST; dsDNA, one strand shown. Put shortly: as §1

In another assay the target is T4, ETV2 (Homo sapiens, UniProt O00321 1-342).
T4 sequence: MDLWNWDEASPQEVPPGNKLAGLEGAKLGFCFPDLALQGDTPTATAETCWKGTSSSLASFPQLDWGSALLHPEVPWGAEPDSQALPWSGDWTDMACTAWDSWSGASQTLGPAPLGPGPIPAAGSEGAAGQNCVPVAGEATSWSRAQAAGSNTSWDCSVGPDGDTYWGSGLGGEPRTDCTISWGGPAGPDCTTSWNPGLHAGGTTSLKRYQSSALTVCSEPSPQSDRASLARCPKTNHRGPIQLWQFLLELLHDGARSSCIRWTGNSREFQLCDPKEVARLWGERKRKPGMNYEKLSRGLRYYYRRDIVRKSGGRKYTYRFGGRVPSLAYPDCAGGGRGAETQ
The note with it: protein: recombinant; tags: N-terminal GST; dsDNA, one strand shown. The procedure, abridged:
as §1

For another assay, the target named is T5, ELF3 (Homo sapiens, UniProt P78545 1-371).
T5 sequence: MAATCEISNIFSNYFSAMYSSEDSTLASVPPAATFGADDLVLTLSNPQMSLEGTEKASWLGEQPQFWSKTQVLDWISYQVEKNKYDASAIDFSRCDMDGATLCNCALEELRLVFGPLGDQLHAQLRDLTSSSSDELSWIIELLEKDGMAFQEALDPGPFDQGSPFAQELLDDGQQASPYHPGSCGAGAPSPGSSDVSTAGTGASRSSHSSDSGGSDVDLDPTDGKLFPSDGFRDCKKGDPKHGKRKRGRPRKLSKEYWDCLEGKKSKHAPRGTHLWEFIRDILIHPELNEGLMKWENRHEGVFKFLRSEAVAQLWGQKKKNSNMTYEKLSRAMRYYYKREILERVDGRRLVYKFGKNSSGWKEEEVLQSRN
The conditions noted are these: protein: recombinant; tags: N-terminal GST; dsDNA, one strand shown. Put shortly: as §1

A further assay addresses CRX (Homo sapiens, UniProt O43186 1-299). The conditions noted are these: protein: recombinant; tags: N-terminal GST; dsDNA, one strand shown. The procedure, abridged: as §1
The target in the next assay is ETV1 (Homo sapiens, UniProt P50549 1-477). The conditions noted are these: protein: recombinant; tags: N-terminal GST; dsDNA, one strand shown. Put shortly:
as §1

The target of the next assay is T6, ERF (Homo sapiens, UniProt P50548 1-548).
T6 sequence: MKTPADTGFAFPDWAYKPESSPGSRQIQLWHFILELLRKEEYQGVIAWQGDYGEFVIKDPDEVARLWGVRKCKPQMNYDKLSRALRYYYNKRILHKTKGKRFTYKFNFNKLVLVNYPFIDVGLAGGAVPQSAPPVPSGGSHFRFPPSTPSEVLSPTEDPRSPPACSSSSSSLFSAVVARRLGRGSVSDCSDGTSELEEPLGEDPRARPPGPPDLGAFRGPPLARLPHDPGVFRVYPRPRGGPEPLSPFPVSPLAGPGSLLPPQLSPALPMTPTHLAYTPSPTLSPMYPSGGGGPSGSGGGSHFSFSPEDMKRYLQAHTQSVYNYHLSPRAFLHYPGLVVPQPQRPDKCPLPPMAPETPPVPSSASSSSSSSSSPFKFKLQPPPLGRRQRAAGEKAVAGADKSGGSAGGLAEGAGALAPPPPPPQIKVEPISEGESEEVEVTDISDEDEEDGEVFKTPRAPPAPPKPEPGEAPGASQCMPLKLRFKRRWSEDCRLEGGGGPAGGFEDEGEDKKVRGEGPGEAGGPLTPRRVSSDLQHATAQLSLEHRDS
The conditions noted are these: protein: recombinant; tags: N-terminal GST; dsDNA, one strand shown. The procedure, abridged:
as §1

In another assay the target is T7, ETV3L (Homo sapiens, UniProt Q6ZN32 1-361).
T7 sequence: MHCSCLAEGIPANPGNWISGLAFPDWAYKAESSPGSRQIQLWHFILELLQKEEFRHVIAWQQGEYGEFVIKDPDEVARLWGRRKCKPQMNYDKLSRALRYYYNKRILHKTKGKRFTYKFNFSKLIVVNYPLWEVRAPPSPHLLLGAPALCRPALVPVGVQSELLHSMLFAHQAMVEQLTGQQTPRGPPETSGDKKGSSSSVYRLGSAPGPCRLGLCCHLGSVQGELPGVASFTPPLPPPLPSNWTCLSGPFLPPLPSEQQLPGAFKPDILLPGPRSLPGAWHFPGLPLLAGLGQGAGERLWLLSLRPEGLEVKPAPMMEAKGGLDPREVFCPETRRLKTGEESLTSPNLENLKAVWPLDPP
The conditions noted are these: protein: recombinant; tags: N-terminal GST; dsDNA, one strand shown. The procedure, abridged:
as §1

The next assay addresses T8, ETS2 (Homo sapiens, UniProt P15036 1-469).
T8 sequence: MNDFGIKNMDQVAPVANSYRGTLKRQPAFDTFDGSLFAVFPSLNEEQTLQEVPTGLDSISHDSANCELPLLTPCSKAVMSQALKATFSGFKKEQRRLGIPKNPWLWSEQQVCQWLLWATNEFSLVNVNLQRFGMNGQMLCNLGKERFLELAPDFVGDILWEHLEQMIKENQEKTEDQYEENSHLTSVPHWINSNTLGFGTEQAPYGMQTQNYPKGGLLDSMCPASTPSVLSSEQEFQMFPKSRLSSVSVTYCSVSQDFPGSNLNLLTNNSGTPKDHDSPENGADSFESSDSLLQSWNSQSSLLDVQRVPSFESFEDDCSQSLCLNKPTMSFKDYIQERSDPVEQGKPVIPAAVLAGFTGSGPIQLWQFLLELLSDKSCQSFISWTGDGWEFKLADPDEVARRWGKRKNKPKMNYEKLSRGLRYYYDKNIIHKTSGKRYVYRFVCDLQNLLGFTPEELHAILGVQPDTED
The conditions noted are these: protein: recombinant; tags: N-terminal GST; dsDNA, one strand shown. The procedure, abridged:
as §1

For another assay, the target named is T9, SPDEF (Homo sapiens, UniProt O95238 1-335).
T9 sequence: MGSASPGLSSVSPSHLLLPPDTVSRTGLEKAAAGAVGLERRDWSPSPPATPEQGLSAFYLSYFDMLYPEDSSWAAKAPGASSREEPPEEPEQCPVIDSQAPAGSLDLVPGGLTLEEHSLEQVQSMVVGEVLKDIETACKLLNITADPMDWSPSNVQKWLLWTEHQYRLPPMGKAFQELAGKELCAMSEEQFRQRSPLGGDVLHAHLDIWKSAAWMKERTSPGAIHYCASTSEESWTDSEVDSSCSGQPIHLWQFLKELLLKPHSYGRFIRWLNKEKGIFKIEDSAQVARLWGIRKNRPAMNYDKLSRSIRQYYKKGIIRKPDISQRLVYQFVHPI
The note with it: protein: recombinant; tags: N-terminal GST; dsDNA, one strand shown. The procedure, abridged:
as §1

A further assay deals with T10, ETV7 (Homo sapiens, UniProt Q9Y603 1-341).
T10 sequence: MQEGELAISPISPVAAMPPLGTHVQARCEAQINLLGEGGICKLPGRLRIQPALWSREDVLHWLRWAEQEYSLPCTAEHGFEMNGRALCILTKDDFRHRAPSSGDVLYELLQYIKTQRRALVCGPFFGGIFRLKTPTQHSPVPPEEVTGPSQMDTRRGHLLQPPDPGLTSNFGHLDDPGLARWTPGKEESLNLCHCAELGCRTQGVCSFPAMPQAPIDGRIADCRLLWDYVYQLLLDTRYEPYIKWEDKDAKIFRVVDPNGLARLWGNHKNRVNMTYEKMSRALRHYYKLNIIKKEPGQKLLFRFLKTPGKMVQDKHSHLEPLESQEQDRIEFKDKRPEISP
The conditions noted are these: protein: recombinant; tags: N-terminal GST; dsDNA, one strand shown. The procedure, abridged: as §1

The next assay deals with T11, ELF5 (Homo sapiens, UniProt Q9UKW6-2 1-255).
T11 sequence: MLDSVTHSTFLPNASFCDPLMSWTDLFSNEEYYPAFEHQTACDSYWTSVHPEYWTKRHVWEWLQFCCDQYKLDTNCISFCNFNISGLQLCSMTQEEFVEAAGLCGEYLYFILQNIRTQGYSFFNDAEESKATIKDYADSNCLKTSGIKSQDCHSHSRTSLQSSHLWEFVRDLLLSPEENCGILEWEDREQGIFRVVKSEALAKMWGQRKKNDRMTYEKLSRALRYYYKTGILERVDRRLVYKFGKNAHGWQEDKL
The note with it: protein: recombinant; tags: N-terminal GST; dsDNA, one strand shown. Put shortly: as §1

The target of a further assay is T12, ETV3 (Homo sapiens, UniProt P41162-2 1-143).
T12 sequence: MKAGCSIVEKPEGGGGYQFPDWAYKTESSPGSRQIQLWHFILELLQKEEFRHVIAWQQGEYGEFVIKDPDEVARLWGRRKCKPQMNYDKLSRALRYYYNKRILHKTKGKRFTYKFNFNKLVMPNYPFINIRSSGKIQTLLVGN
The conditions noted are these: protein: recombinant; tags: N-terminal GST; dsDNA, one strand shown. Put shortly: as §1

A further assay addresses ETV6 (Homo sapiens, UniProt P41212 1-452). The note with it: protein: recombinant; tags: N-terminal GST; dsDNA, one strand shown. The procedure, abridged:
as §1

Consider one sequence from publication PMC7862700, “An all-to-all approach to the identification of sequence-specific readers for epigenetic DNA modifications on cytosine”.

Sequence of HSF1 (Q00613 whole entry): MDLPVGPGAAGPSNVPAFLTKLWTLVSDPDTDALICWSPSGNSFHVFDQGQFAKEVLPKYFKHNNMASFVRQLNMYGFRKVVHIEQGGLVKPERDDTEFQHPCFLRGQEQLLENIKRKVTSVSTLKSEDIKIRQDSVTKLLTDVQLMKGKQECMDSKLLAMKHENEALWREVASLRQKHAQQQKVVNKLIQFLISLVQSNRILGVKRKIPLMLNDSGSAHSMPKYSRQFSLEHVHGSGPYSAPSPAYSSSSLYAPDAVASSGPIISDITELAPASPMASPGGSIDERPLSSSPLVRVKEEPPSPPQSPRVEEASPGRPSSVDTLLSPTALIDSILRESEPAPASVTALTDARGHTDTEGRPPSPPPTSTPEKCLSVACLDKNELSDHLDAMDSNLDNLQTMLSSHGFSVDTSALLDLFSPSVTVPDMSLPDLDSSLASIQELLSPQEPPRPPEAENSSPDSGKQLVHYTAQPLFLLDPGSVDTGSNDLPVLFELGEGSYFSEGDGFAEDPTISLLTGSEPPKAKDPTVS
Sequence of ELF4 (Q99607 whole entry): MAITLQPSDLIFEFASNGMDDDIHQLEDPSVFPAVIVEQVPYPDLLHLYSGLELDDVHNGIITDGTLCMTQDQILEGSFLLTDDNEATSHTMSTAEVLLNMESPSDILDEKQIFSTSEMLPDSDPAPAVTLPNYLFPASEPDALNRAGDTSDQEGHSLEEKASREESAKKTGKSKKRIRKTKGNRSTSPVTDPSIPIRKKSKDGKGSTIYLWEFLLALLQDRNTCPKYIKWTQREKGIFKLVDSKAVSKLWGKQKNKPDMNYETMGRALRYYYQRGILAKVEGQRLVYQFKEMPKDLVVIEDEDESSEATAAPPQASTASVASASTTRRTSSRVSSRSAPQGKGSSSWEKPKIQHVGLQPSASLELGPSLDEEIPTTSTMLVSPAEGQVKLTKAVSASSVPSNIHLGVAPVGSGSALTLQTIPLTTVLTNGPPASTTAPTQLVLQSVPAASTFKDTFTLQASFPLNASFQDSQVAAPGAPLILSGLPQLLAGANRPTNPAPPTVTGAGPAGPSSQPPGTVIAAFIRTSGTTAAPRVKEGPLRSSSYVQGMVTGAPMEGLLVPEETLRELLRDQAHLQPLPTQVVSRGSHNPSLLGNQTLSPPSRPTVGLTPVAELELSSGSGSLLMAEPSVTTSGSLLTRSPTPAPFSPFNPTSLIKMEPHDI
Sequence of ETV6 (P41212 whole entry): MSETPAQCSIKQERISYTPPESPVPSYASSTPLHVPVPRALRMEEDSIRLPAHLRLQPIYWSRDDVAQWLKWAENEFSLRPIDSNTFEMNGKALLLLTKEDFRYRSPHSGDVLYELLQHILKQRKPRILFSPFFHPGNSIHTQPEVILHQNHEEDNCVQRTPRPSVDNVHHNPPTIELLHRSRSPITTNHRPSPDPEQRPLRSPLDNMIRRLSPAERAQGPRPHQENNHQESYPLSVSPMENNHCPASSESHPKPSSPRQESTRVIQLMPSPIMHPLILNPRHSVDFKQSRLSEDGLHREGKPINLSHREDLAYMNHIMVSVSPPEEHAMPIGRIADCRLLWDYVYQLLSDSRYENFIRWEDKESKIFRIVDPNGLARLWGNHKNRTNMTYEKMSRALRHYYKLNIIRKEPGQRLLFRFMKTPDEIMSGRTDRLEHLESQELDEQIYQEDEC
Sequence of ETV5 (P41161 whole entry): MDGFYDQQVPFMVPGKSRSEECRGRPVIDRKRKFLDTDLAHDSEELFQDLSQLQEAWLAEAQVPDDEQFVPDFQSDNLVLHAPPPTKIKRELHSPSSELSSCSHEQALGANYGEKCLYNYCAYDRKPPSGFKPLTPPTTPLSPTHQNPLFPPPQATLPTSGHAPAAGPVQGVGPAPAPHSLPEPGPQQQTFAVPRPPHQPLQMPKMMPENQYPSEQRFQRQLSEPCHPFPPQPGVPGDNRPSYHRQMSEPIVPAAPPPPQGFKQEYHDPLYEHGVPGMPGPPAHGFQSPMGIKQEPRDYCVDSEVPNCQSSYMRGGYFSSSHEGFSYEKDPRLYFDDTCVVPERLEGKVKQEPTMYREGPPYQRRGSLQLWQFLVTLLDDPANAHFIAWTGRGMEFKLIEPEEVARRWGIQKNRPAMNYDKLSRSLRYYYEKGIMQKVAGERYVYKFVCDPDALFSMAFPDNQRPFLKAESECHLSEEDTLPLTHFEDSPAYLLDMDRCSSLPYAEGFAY
Sequence of CRX (O43186 whole entry): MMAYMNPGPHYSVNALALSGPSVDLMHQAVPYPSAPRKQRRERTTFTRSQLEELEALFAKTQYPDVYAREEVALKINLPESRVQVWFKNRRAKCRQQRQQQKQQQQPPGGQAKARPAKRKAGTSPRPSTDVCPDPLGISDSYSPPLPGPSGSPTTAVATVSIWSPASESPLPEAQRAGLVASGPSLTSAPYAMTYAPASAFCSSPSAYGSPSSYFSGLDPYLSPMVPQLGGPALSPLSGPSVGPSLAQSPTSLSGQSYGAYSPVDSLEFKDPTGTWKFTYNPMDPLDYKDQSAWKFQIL
Sequence of ETV1 (P50549 whole entry): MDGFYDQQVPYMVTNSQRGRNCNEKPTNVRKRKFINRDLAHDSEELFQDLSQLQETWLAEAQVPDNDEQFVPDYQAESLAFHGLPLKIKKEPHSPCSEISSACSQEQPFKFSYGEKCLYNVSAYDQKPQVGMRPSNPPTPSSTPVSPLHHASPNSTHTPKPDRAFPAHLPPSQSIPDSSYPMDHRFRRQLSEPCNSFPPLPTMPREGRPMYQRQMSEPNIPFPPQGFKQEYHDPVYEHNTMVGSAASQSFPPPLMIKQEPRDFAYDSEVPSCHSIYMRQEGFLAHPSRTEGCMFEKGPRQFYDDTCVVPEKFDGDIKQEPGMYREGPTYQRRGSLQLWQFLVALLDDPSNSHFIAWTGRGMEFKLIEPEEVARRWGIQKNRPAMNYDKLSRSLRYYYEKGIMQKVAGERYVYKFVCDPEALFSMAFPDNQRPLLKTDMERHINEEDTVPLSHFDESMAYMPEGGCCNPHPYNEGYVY

As for GTACTT, the binding signal with FEV is 2.21 fold enrichment (6-mer frequency, TF over GST control); in the assay with ETV5, 1.95 fold enrichment (6-mer frequency, TF over GST control); with HSF1 it was 1.35 fold enrichment (6-mer frequency, TF over GST control); in the assay with SPIC it was 1.86 fold enrichment (6-mer frequency, TF over GST control); with ELF4, 1.86 fold enrichment (6-mer frequency, TF over GST control); in the assay with ELK4, 1.78 fold enrichment (6-mer frequency, TF over GST control). Further, the binding signal with ETV2 was 1.88 fold enrichment (6-mer frequency, TF over GST control); in the assay with ELF3, 2.04 fold enrichment (6-mer frequency, TF over GST control); in the assay with CRX, 1.6 fold enrichment (6-mer frequency, TF over GST control); with ETV1 it was 2.05 fold enrichment (6-mer frequency, TF over GST control); with ERF, 1.64 fold enrichment (6-mer frequency, TF over GST control); with ETV3L it was 1.87 fold enrichment (6-mer frequency, TF over GST control). In addition, the binding signal in the assay with ETS2 was 2.02 fold enrichment (6-mer frequency, TF over GST control); in the assay with SPDEF it was 2.57 fold enrichment (6-mer frequency, TF over GST control); with ETV7, 2.11 fold enrichment (6-mer frequency, TF over GST control); in the assay with ELF5 it was 2.51 fold enrichment (6-mer frequency, TF over GST control); in the assay with ETV3, 1.97 fold enrichment (6-mer frequency, TF over GST control); with ETV6, 2.47 fold enrichment (6-mer frequency, TF over GST control).
